Source: PubChem BioAssay (NCATS)
Results filed as inconclusive are left out. Calls of active or inactive are those of the source. Calls come from the whole dose curve; as a rule, active = well fitted inhibition curve with a large enough effect; inconclusive = small, poorly fitted or top-dose-only effect; inactive = flat fitted curve, though single readings scatter.

Key:
Assay in all cases: qHTS profiling for inhibitors of Plasmodium falciparum proliferation (AID 504749); note: nearly all actives have a fitted effect of over 60% in size
Conditions in all cases: P. falciparum in erythrocytes, SYBR Green DNA, 72 h; series mostly up to 28.7 µM
CP262 = system: CP262
How it was run: (§1)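 Quantitative HTS: compounds pinned into medium, infected erythrocytes added (0.3% parasitemia, 2.5% hematocrit), 72 h culture at 37 C under 5% CO2. Saponin/Triton lysis with SYBR Green I, overnight RT, then fluorescence read.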

CP265 = system: CP265
How it was run: as §1

CP266 = system: CP266
How it was run: as §1

CP268 = system: CP268
How it was run: as §1

CP269 = system: CP269
How it was run: as §1

CP286 = system: CP286
How it was run: as §1

CP291 = system: CP291
How it was run: as §1

CP297 = system: CP297
How it was run: as §1

CP305 = system: CP305
How it was run: as §1

CP315 = system: CP315
How it was run: as §1

CP325 = system: CP325
How it was run: as §1

CP329 = system: CP329
How it was run: as §1

CP335 = system: CP335
How it was run: as §1

DFO2036 = system: DFO2036
How it was run: as §1

DIV14 = system: DIV14
How it was run: as §1

DIV17 = system: DIV17
How it was run: as §1

DIV30 = system: DIV30
How it was run: as §1

Dd2 = system: Dd2
How it was run: as §1

ECU = system: ECU
How it was run: as §1

FAB9 = system: FAB9
How it was run: as §1

Measured: Potency

COC(=O)[C@@H]1[C@@H]2C[C@H]3c4[nH]c5ccccc5c4CCN3C[C@@H]2CC[C@@H]1O
inactive: CP262 | CP265 | CP266 | CP268 | CP269 | CP286 | CP291 | CP297 | CP305 | CP315 | CP325 | CP329 | CP335 | DFO2036 | DIV14 | DIV17 | DIV30 | Dd2 | ECU | FAB9

C[C@@H](C(=O)O)c1ccc(-c2ccccc2)c(F)c1
inactive: CP262 | CP265 | CP266 | CP268 | CP269 | CP286 | CP291 | CP297 | CP305 | CP315 | CP325 | CP329 | CP335 | DFO2036 | DIV14 | DIV17 | DIV30 | Dd2 | ECU | FAB9
